This note sets out measurements from PubChem BioAssay (NCI).

This is part of a sample that, as a whole, favours compounds with a hit. Of some 83,000 tested, about 20% had one in any assay.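 A percent growth of 40 corresponds to 60% growth inhibition; 0 means no net growth; -100 means all cells died. Active threshold: below 10.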 A number with no mark means an inactive call. Active and inactive are the calls of the source.

What all share (experiment): NCI-60 one-dose screen, 48 h (100 = growth as untreated, 0 = no growth, -100 = all killed)
Holding throughout (conditions): 10 µM unless noted

For assay [1], the system named is SR leukemia.
In assay [2] the test system is RPMI-8226 leukemia.
The subject of assay [3] is OVCAR-8 ovarian.
The subject of assay [4] is OVCAR-5 ovarian.
The test system of assay [5] is OVCAR-4 ovarian.
Assay [6] relates to SK-OV-3 ovarian.
Assay [7] relates to IGROV1 ovarian.
Assay [8] deals with OVCAR-3 ovarian.
The test system of assay [9] is HS 578T breast.
Assay [10] deals with NCI/ADR-RES ovarian.

For the compound `CCOC(=O)C#Cc1c(C(=O)OCC)nnn1Cc1ccc([N+](=O)[O-])cc1`, the growth in [1] is -10.7% (active); in [2], 11.4%; in [3], 63.3%; in assay [4], 97.3%; in assay [5], 51.2%; in assay [6], 105%. For the same compound, the growth in assay [7] was 89.6%; in assay [8], 7.55% (active); in [9] it was 91.2%; in assay [10] it was 96.3%.
`CCCC/C=C/[C@@H]1C[C@H]1CCO`: the growth in assay [1] is 100%; in [2], 99.3%; in [4] it was 89.1%; in [5], 107%; in [6], 91.8%; in assay [7] it was 100%. For the same compound, the growth in assay [8] is 109%; in assay [9] it was 101%; in assay [10] it was 104%.
Consider `COC1=CC(c2ccc[nH]2)=N/C1=C\c1[nH]c(C)c(CC(=O)NCc2ccccc2)c1C`, for which the growth is -29.1% (active) in assay [1]; 18.4% in [2]; 31.5% in [4]; 46.3% in assay [5]; 25.7% in [6]; 38.2% in assay [7]. Further, the growth in [8] is 11.1%; in assay [9], 24.6%; in assay [10], -40.7% (active).
Turning to `Cc1cccc(/C=C2\CN(C(=O)OC(C)(C)C)C/C(=C\c3cccc(C)c3)C2=O)c1`, the growth in assay [1] was 6.54% (active); in assay [2] it was -7.31% (active); in assay [4], 109%; in assay [5], 89.2%; in assay [6] it was 93.3%; in assay [7], 90.4%. The growth was 97.5% in assay [8], 96.7% in assay [9] and 88% in assay [10].
For `O=C(Nc1nc2ccccc2s1)c1ccc(F)cc1`, the growth in assay [1] was 98.4%; in [2], 88.5%; in assay [4], 101%; in assay [5], 85.4%; in assay [6] it was 108%; in [7], 88.9%. Also, the values for the growth in assay [8], in assay [9] and in assay [10] were 104%, 140% and 95.7%, respectively.
As for `COc1ccc(C(=O)c2cc3c(N)c(C(=O)Nc4ccc(C)cc4)sc3nc2C)cc1`, the growth was 18.1% in assay [1]; 24.1% in assay [2]; 22% in [3]; 29.6% in assay [4]; 51.1% in assay [5]; 35.3% in assay [6]. Further, the growth in assay [7] was 28.6%; in assay [8], -5.4% (active); in assay [9], -1.41% (active); in assay [10], 14.9%.
In the case of `N#Cc1nc(-c2ccc(F)cc2)oc1S(=O)(=O)N1CCOCC1`, the growth in assay [1] was -5.89% (active); in assay [2], 41.2%; in assay [4], 101%; in [5] it was 60.9%; in assay [6] it was 99.4%; in [7] it was 78.3%. Further, the growth is -88.4% (active) in [8], 123% in assay [9] and 91.1% in assay [10].
Consider `Nc1c(C(=O)Nc2ccncc2)sc2nc3c(cc12)C(O)CCC3` (stereo not given), for which the growth in [1] is 84.1%; in [2] it was 89.3%; in assay [4], 97.2%; in [5], 114%; in [6], 98%; in [7] it was 103%. The growth in [8] was 119%; in [9] it was 118%; in assay [10], 105%.
As for `COc1ccc(OC)c(-c2nc(SCC(=O)c3ccc(C#N)cc3)[nH]c(=O)c2C#N)c1`, the growth is 97.3% in [1]; 114% in [2]; 89.5% in [4]; 106% in assay [5]; 78% in assay [6]; 96.4% in [7]. The growth was 89.4% in assay [8], 102% in assay [9] and 97.4% in [10].
Regarding `CCN(CC)CCn1c2ccc(O)cc2c2sc3cc(O)ccc3c(=O)c21`, the growth in assay [1] was 5.78% (active); in assay [2] it was 28.3%; in [3] it was 31.4%; in assay [4] it was 54%; in assay [5], 46.6%; in assay [6], 48.7%. Also, the growth was 15.4% in assay [7], 41% in assay [8], 64.5% in assay [9] and 61.1% in assay [10].
As for `CC(C)=CCCC(C)c1ccc(C)c2c1OCN(CCCCCO)C2` (stereo not given), the growth in assay [1] was 66.6%; in assay [2], 76.7%; in assay [4], 87.4%; in assay [5], 95.4%; in assay [6], 88.8%; in [7], 90.4%. The growth is 99.7% in assay [8], 81.2% in assay [9] and 75.9% in assay [10].
With `COc1ccc(C2CC(c3ccc(Nc4nc(Nc5ccccc5)nc(Nc5ccccc5)n4)cc3)=NN2C(C)=O)cc1` (stereo not given), the growth in assay [1] is 88.2%; in [2] it was 73.7%; in [4], 104%; in assay [5], 89.7%; in [6], 124%; in [7] it was 118%. Besides, the growth in assay [8] was 91.4%; in [9], 102%; in assay [10] it was 89.7%.
Consider `C=CCc1c(O)c(C(=O)/C=C/c2ccccc2)c(OC)c2ccoc12`, for which the growth in [1] is 20.6%; in [2], 6.17% (active); in [4] it was 90.5%; in [5] it was 49.1%; in assay [6] it was 74.4%; in [7], 54.7%. Also, the growth in assay [8] was 13.7%; in [9] it was 66.1%; in [10], 21%.
Turning to `N#Cc1ccc(O)c(C2=NCC(c3ccccc3)O2)c1` (stereo not given), the growth in [1] is 38%; in [2], 33.3%; in assay [3], 19.6%; in assay [4] it was 84%; in assay [5], 9.62% (active); in [6] it was 45.3%. Further, the growth was 33.1% in assay [7], 7.61% (active) in assay [8], 77.2% in [9] and 1.45% (active) in assay [10].
Regarding `CN1CCc2nc3sc(C(N)=O)c(N)c3c(-c3cccs3)c2C1`, the growth in assay [1] is 22.8%; in assay [2], 75.7%; in assay [4], 15.1%; in assay [5], 64.5%; in assay [6], 57.4%; in assay [7], 26.2%. In addition, the growth was -32.5% (active) in [8], 32.4% in assay [9] and 40.6% in [10].
In the case of `CC(C)C1=NOC(=O)C1=Cc1cn(-c2ccccc2)nc1-c1ccc(F)cc1`, the growth in [1] is -17% (active); in assay [2], -17.4% (active); in [4] it was 95.2%; in assay [5], 94.1%; in assay [6] it was 107%; in assay [7], 61.3%. The growth in [8] is 64%; in assay [9], 49.6%; in assay [10], 101%.
Take `Nc1ncnc2c1C(c1ccc(Br)cc1)c1sc3c(F)cccc3c1O2` (stereo not given): the growth in [1] was 85.6%; in assay [2] it was 100%; in [4], 99.8%; in [5], 87.4%; in [6] it was 102%; in assay [7], 81.6%. Moreover, the figures for the growth in [8], in assay [9] and in assay [10] were 103%, 94.8% and 96.1%, respectively.
In the case of `COc1ccc(C(=O)Nc2cccc(-c3cc(=O)c4c(OC)c(OC)c(OC)cc4o3)c2)cc1`, the growth in [1] is 28.6%; in assay [2], 18.8%; in assay [4], 95.6%; in assay [5], 62%; in [6], 108%; in assay [7], 53.9%. The figures for the growth in assay [8], in [9] and in assay [10] were 66.8%, 42.9% and 60.2%, respectively.
As to `Cc1ccc(-c2nc(N3CCCNCC3)c3oc(-c4ccccc4)nc3n2)cc1`, the growth in [1] is -42.3% (active); in assay [2], -49.1% (active); in assay [4], -87.3% (active); in [5] it was -62.6% (active); in [6] it was 95.5%; in assay [7], -85.3% (active). Moreover, the growth was -85.7% (active) in assay [8], -29.8% (active) in assay [9] and -45.5% (active) in assay [10].
`CCCCCC(/C=N\NC(=S)N/N=C/C(=C/c1ccccc1)CCCCC)=C\c1ccccc1`: the growth in [1] is 56.2%; in assay [2], 44.7%; in [4], 105%; in assay [5], 56.2%; in assay [6] it was 85.9%; in assay [7] it was 64.1%. The values for the growth in assay [8], in [9] and in assay [10] were 26.2%, 73.8% and 60.2%, respectively.
As for `COc1ccc(Nc2ncc(Br)c(NCCCNC(=O)C3CCCC3)n2)cc1`, the growth is 47% in assay [1]; 49.3% in assay [2]; 54.6% in assay [4]; 56.7% in assay [5]; 30.6% in assay [6]; 14.1% in assay [7]. The growth was 46.6% in assay [8], 29.2% in assay [9] and 51.5% in [10].
As to `CCN1C(=S)N(c2ccccc2)C2C1NN=c1s/c(=C3\C(=O)N(C(C)C)c4ccccc43)c(=O)n12` (stereo not given), the growth is 46.2% in [1]; 97.4% in assay [2]; 93.9% in assay [4]; 1.68% (active) in assay [5]; 104% in [6]; 71% in assay [7]. The growth in [8] is 84.2%; in assay [9] it was 54.8%; in assay [10], 64.1%.
In the case of `C=C(C)[C@@H]1CC[C@]2(C(=O)O)CC[C@]3(C)[C@H](CC[C@@H]4[C@@]5(C)CCC(NC(=O)c6cccc(OC(C)=O)c6OC(C)=O)C(C)(C)[C@@H]5CC[C@]43C)[C@@H]12` (stereo not given in full), the growth in assay [1] was 3.23% (active); in assay [2], -17.8% (active); in assay [4], 1.76% (active); in assay [5] it was 12.9%; in [6], 6.71% (active); in assay [7], 5.12% (active). Also, the growth in assay [8] was 11.8%; in assay [9] it was 15.8%; in assay [10] it was 8.44% (active).
Turning to `Cc1ccc2c(c1)=C/C(=C\c1cc(-c3ccccc3)oc1O)C(=O)N=2`, the growth in assay [1] was 101%; in assay [2], 94.2%; in [4], 97.9%; in assay [5] it was 105%; in assay [6], 111%; in assay [7], 111%. The growth in [8] was 96.5%; in assay [9] it was 106%; in assay [10], 98.4%.
Turning to `O=C(/C=C/c1cccc(Cl)c1)c1cccc(OCCCOc2cccc(C(=O)/C=C/c3cccc(Cl)c3)c2)c1`, the growth in [1] is 37.1%; in assay [2], -8.65% (active); in assay [4], 113%; in [5] it was 102%; in assay [6], 107%; in assay [7], 92.7%. For the same compound, the results for the growth in assay [8], in assay [9] and in assay [10] were 102%, 105% and 99.6%, respectively.
For the compound `C1CN(SSN2CCOCC2)CCO1`, the growth in assay [1] is 13.3% [100 µM]; in assay [2], 1.55% [100 µM] (active); in assay [4], 35.8% [100 µM]; in [5], -51.7% [100 µM] (active); in assay [6] it was 101% [100 µM]; in [7], 54.8% [100 µM]. Moreover, the growth is -82.2% [100 µM] (active) in assay [8], 41% [100 µM] in [9] and 2.69% [100 µM] (active) in assay [10].
In the case of `CC(=O)Oc1ccc(C)cc1C`, the growth in assay [1] is 102%; in [2], 102%; in assay [4], 102%; in assay [5] it was 105%; in assay [6] it was 106%; in assay [7], 114%. In addition, the growth in [8] was 111%; in assay [9] it was 109%; in assay [10], 108%.
Regarding `O=C(N/N=C/c1c(Cl)cccc1Cl)c1cccnc1Nc1cccc(C(F)(F)F)c1`, the growth is 54.5% in assay [1]; 3.23% (active) in assay [2]; 53.4% in assay [4]; 25.1% in assay [5]; 27% in [6]; 31.8% in assay [7]. The growth in assay [8] was 46.8%; in assay [9], 112%; in [10] it was 31%.
Turning to `CS(=O)(=O)c1ccc(-c2cnn3ccc(-c4cccc(S(=O)(=O)C5CC5)c4)nc23)cc1`, the growth in assay [1] was 49.3%; in [2] it was 49.1%; in [4], 68.7%; in assay [5] it was 67.9%; in assay [6], 32.2%; in assay [7], 13.1%. Also, the growth in assay [8] was 54.7%; in assay [9] it was 45.5%; in assay [10], 71.8%.
